The panel holds about 83,000 compounds, 20% with a hit somewhere; the sample as a whole holds those more often.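 Activity criterion: percent growth below 10, measured after cells in 96-well plates were exposed to a single compound concentration for 48 hours.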 A number with no mark means an inactive call. Calls of active or inactive are those of the source.
What follows are molecules tested on SN12C renal (assay: NCI-60 one-dose screen, 48 h (100 = growth as untreated, 0 = no growth, -100 = all killed)). Settings: 10 µM unless noted.

| SMILES | growth |
| --- | --- |
| Cc1ccc(S(=O)(=O)N/N=C2\CC3CCC2(C)C3(C)C)cc1 (configuration not stated) | 93.5% |
| O=C(N=c1n(-c2ccccc2)nc2n1CCN2C1=NCCN1C(=O)c1ccc(Cl)cc1)c1ccc(Cl)cc1 | 80.8% |
| O=C(NCc1ccc(Cn2c(=O)sn(-c3ccccc3)c2=O)cc1)OCc1ccc2c(Br)cc(Br)c(O)c2n1 | -61.4% (active) |
| Cc1nc(Cl)c2c(n1)N(C)c1ccc(Cl)cc1C(C)C2 (configuration not stated) | 86.6% |
| C=C(C)[C@@H]1CC[C@]2(COCCC#N)CC[C@]3(C)[C@H](CC[C@@H]4[C@@](C)(CCCNCCC#N)[C@H](C(=C)C)CC[C@]43C)[C@@H]12 | 27.9% [100 µM] |
| O=C(Nc1cccc(F)c1)c1cc(=O)[nH]c2cc(Br)ccc12 | 60% |
| O=C(NCCCNC(=O)OCc1ccc2c(Br)cc(Br)c(O)c2n1)OCc1ccc2c(Br)cc(Br)c(O)c2n1 | -77.4% (active) |
| COc1ccc(OC)c(NC=O)c1 | 107% |
| CCN(CCNc1ccc(C)c2sc3cc(Cl)ccc3c(=O)c12)CC(C)O (configuration not stated) | 48.7% |
| CN(C)c1ccc(-c2ccc(-c3ccc(C(=N)N)cc3)s2)cc1 | -50.1% (active) |
| CC(=O)OC[C@]12CC[C@@H]([C@@H](C)C(N)=O)[C@@H]1[C@H]1CC[C@@H]3[C@@]4(C)CC[C@H](OC(C)=O)C(C)(C)[C@@H]4CC[C@@]3(C)[C@]1(C)CC2 | -91.6% [100 µM] (active) |
| O=C(Nc1ccccc1)Nc1ccc(C(=O)/C=C/c2ccc(N3CCCC3)cc2)cc1 | 66.5% |

Reference: PubChem BioAssay (NCI)
